# Sampled rows, rich in hits. Any-hit rate of the full collection: about 19%.
# HT1080 IDH1KD tx – kills HT-1080 cells with IDH1 knockdown; hit rate 2% among 360,000; Potency, µM (highest dose often 46.1 µM), for the others: top-dose activity, negative = toxicity, hits mostly cytotoxic; HT-1080 IDH1 knockdown viability, ATP luminescence, 48 h; AID 686971;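 also: potency is read from the fitted curve at half-maximal effect; 0% = DMSO wells and -100% = cell-free medium wells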
#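 HT-1080-IDH1KD cells (IDH1 knocked down), 750/well in RPMI with 5% FBS, treated with compound 48 h at 37 degrees C. Viability by CellTiter-Glo luminescence, normalised to DMSO and no-cell wells; concentration-response curves classed.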
# IL-1B inflam inh – blocks inflammasome-driven IL-1 beta release; hit rate 4.7% among 360,000; THP-1 LPS/ATP IL-1B secretion, AlphaLISA, 16 h; stronger effect = lower value; AID 743279; activity change, % at 57.5 µM; in the data active = activity change below about -50%; inconclusive = mostly about -30% to -49%
#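 THP-1 cells pretreated 1 hr with compounds (up to 57.5 uM final), then stimulated with LPS (250 ng/mL final) plus ATP (1.25 mM final); secreted IL-1B measured by AlphaLISA after 16 hr, decreased signal indicating inhibition.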
# TDP1 cell noCPT – qHTS for Inhibitors of human tyrosyl-DNA phosphodiesterase 1 (TDP1): qHTS in cells in absence of CPT | DT40 Tdp1-/- hTDP1 cells, no CPT, ATP luminescence, 48 h | Potency, µM (top dose mostly 46.2 µM), for the others: top-dose activity change, negative = growth inhibition, usual class: inhibitors | hit rate 15% among 420,000; also: potency is read from the fitted curve at half-maximal effect; nearly all actives have a fitted effect of over 55% in size
#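 Growth of hTDP1-complemented DT40 Tdp1-knockout cells is measured by ATP luminescence after at least 48 hr compound exposure at 37 °C, with DMSO substituting for the 20 nM CPT used in the parallel screen.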
# TDP1 cell CPT – growth inhibition of DT40 Tdp1-/-;hTDP1 cells with camptothecin (screen for TDP1 inhibitors) | hit rate 12% among 420,000 | chicken DT40 Tdp1-/-;hTDP1 cells + 20 nM CPT, ATP luminescence, 48 h | Potency, µM (top dose mostly 46.2 µM), without a hit: at the highest dose activity change, negative = growth inhibition, actives largely listed as inhibitors; also: potency is read from the fitted curve at half-maximal effect; nearly all actives have a fitted effect of over 55% in size
#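 Cell growth measured by CellTiter-Glo luminescence after a minimum 48 h, 37 C compound exposure with 20 nM CPT in Tdp1-knockout DT40 cells stably expressing hTDP1, seeded 400/well; qHTS titration format.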
# HT1080-NT tox – kills 2HG-producing HT-1080-NT fibrosarcoma cells | HT-1080-NT fibrosarcoma viability, CellTiter-Glo ATP luminescence, 48 h | Potency, µM (top dose mostly 46.1 µM), for the others: top-dose activity, negative = less viability, usual class: cytotoxic | hit rate 1.6% among 360,000 | AID 686970;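 also: NT is the 2HG producing partner of a matched IDH1 knockdown line; potency is read from the fitted curve at half-maximal effect; 0% = DMSO-treated cells and -100% = media-only wells without cells; nearly all actives have a fitted effect of over 55% in size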
#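 Viability by CellTiter-Glo luminescence after 48 h compound exposure at 37C of HT-1080-NT cells (750/well, RPMI, 5% FBS). % activity scaled between DMSO wells and medium-only wells, then curve-fitted and categorized by curve class.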
# * = called active by the depositor; ? = inconclusive; . = no result given; [ ] = remark or other dose. Unless noted, calls follow the shape of the dose curve; as a rule, active = well fitted curve in the direction sought with a large enough effect; inconclusive = small, poorly fitted or top-dose-only effect, or another doubt; inactive = no such curve, though single readings can be large; an effect the other way counts as inactive or inconclusive. Unless noted, % is scaled to controls: 0 for no effect and ±100 for the full control effect.
SMILES,HT1080 IDH1KD tx,IL-1B inflam inh,TDP1 cell noCPT,TDP1 cell CPT,HT1080-NT tox
C=CCNc1nc(NCc2ccc(N(C)C)cc2)c2sc(-c3ccccc3)cc2n1,?,-24,5.8µM*,6.5µM*,?
CC[C@H](C)N(C)C(=O)c1cc2ccccc2c(-c2ccccc2Cl)n1,.,.,30µM*,?,.
Cc1nc2c(C(=O)NCc3ccccc3)cnn2c(C)c1Cc1ccc(F)cc1,.,.,8.2µM*,7.3µM*,.
Cn1cc(S(=O)(=O)c2cccc(Cl)c2)c(=O)c2cc(F)c(N3CCN(c4ccccc4)CC3)cc21,.,.,-13%,4%,.
COc1ccc2cc3c(N)nn(C(=O)c4cccc(F)c4)c3nc2c1,8%,-12,?,?,0%
CCOC(=O)C1(Cc2ccccc2)NC(c2ccccc2F)C2C(=O)N(CC)C(=O)C21 (stereo not given),-6%,15,7.3µM*,23µM*,-7%
O=c1c2ccccc2ncn1Cc1ccco1,-24%,8,-7%,-25%,-4%
CCN1CCCC1CNC(=O)c1ccc2c(c1)NC(=O)/C(=C\c1ccc(C)cc1)S2 (stereo not given),0%,-15,16µM*,?,?
CCCCNC(=O)c1cn(CC)c2ccc(S(=O)(=O)N3CCCCCC3)cc2c1=O,6%,-21,?,-28%,14%
COc1cc(-c2[nH]ncc2CN2CCSCC2)cc(OC)c1OC,-6%,102,15µM*,?,-1%
CC1(C)CC1C(=O)Nc1ccc([N+](=O)[O-])cc1Br (stereo not given),1%,2,?,4%,12%
Cc1c(Cl)cccc1NC(=O)Cc1ccc([N+](=O)[O-])cc1,-11%,7,?,-20%,-7%
CCN1CCCC1CNCc1cccc(OC)c1OCc1ccccc1F (stereo not given),-8%,-6,-7%,-19%,-1%
COC(=O)c1cc(NS(=O)(=O)c2ccc(C)c3ccccc23)ccc1N1CCOCC1,-4%,-3,?,-18%,-2%
O=C(Nc1ccccc1N1CCCC1)C1CCN(C(=O)c2ccc(Cl)cc2)CC1,3%,?,?,?,2%
COc1ccc(-c2csc3nc(C)nc(N4CCN(c5ccc(C(C)=O)cc5)CC4)c23)cc1OC,-2%,?,?,-11%,-7%
COc1ccc(/C=C/C(=O)c2ccc(C)c([N+](=O)[O-])c2)cc1O,?,?,13µM*,?,-12%
O=C(Nc1nc2c(F)cc(F)cc2s1)c1ccccn1,6.5µM*,-1,0.73µM*,0.65µM*,?
COc1cccc(/C=C/c2nc(C#N)c(N3CCN(C)CC3)o2)c1,.,.,23µM*,23µM*,.
CCc1nc2ccc(C(=O)Nc3cccc(OCC(=O)N(C)C)c3)cn2c1N(CCC(C)C)CCN(C)C,-19%,?,-14%,0%,-15%
Cc1cc(C)n(C(=O)c2cc3c(s2)CCCC3)n1,-4%,17,-19%,-7%,-5%
CCSc1ncc(/C=N/Nc2ccc([N+](=O)[O-])cc2)n1C,13µM*,-11,-28%,?,13µM*
CCc1ccc(CN2CCC(n3nccc3NC(=O)c3ccccc3Cl)CC2)cc1,14%,-50*,?,23µM*,0%
Cc1cc(C)c(S(=O)(=O)Nc2ccc(-c3ccc(N4CCCCC4)nn3)cc2)cc1C,.,.,18µM*,8.2µM*,.
C[C@]12C(=O)N(c3cccc(F)c3)C(=O)N1[C@H]1c3ccccc3OC[C@@H]1[C@H]2c1ccccc1,-9%,13,?,?,-5%
SMILES,HT1080 IDH1KD tx,IL-1B inflam inh,TDP1 cell noCPT,TDP1 cell CPT,HT1080-NT tox
NC(=O)CC(NC(=O)Cc1ccc(Br)cc1)c1ccc(N2CCCCCCC2)c([N+](=O)[O-])c1 (stereo not given),-12%,-2,-23%,?,-22%
CCN(CC)c1ccc(S(=O)(=O)N2CCOCC2)cc1NC(=O)c1cc(=O)c2ccccc2o1,1%,-1,7.3µM*,8.2µM*,-2%
CCCCc1ccc(NC(=O)CSc2nc(=O)n(CCCN3CCOCC3)c3c2CCC3)cc1,?,-83*,?,?,?
CCCOc1ccc(N2C(=O)CC(N3CCN(CCN=CC4C(=O)CC(C)(C)CC4=O)CC3)C2=O)cc1 (stereo not given),5%,42,15%,6%,-1%
COc1cccc(CN2CC(C(=O)N(C)Cc3ccnc4ccccc34)CCC2=O)c1 (stereo not given),-2%,7,11%,-10%,-5%
CC(=O)Nc1cccc(CCc2nc3ccccc3[nH]2)c1,2%,16,18µM*,?,2%
O=C(NCc1ccccc1Cl)c1cnc2sc(N3CCCCC3)nn2c1=O,.,.,9.2µM*,13µM*,.
COc1ccc(Br)cc1/C=C/C(=O)Nc1c(C)cccc1C,?,-13,23µM*,?,2%[9.24 µM]
CCN1C(=NCCc2ccc([N+](=O)[O-])cc2)N[C@@H](c2ccccc2)[C@H](C(=O)OC)[C@H]1C,0%,-23,15µM*,?,-10%
COc1cc(CCC(=O)OCC(=O)Nc2cc(S(=O)(=O)N3CCOCC3)ccc2Cl)cc(OC)c1OC,0%,17,-7%,-17%,1%
O=C(CSc1nnc(-c2ccc(O)cc2)n1Cc1ccccc1)NNC(=O)c1ccc(Br)cc1,-5%,-66*,1%,-3%,-7%
Cc1ccc(/C=N\NC(=O)c2cncc(Br)c2)o1,-6%,-11,-4%,-5%,-1%
CCCCOc1ccc(CNC(=O)c2cnc3sc(N4CCCCCC4)nn3c2=O)cc1,.,.,-20%,-13%,.
COc1cccc2c(SCC(=O)N/N=C/c3ccc(O)c(O)c3)cc(C)nc12,?,-64*,?,-27%,-16%
COc1ccc(O)c(C(=O)c2cc(C#N)c(=O)n(CC3CCCO3)c2)c1 (stereo not given),0%,0,?,?,-6%
CCOC(=O)C(=Nc1ccc(Cl)cc1)NO,24%,13,8%,2%,?
COCCCNC(=O)/C(C#N)=C/c1ccc(F)cc1,25%,-6,-1%,9%,9%
CC(C)CC(=O)Nc1ccc(Nc2ccccc2)cc1,3%,-12,-24%,-18%,-5%
O=C1C(Cc2cccc([N+](=O)[O-])c2)SC(=Nc2ccccc2)N1c1ccccc1 (stereo not given),0%,17,-27%,-14%,-1%
Cc1ccc(-n2nnnc2-c2cnn(-c3ccc(F)cc3)c2C(F)(F)F)cc1,4%,-14,?,13µM*,-20%

# Screening results (PubChem)
